Laboratory results published in PubChem BioAssay (EPA / NIEHS).
Activity calls are given as the source filed them. How the source made its calls: active means hit-call score of the fitted dose curve at least 0.9, where 1 is the maximum; inactive means score below 0.9.

Read-out: Decorin, DCN (gene 1634)
Assay: BSK_MyoF_Decorin: BioMAP Diversity Plus: MyoF Assay for Decorin Biomarker Activity (AID 2284265)
Conditions: primary human lung fibroblasts
Description: BSK_MyoF is a cell-based, multiplexed-readout assay that uses lung fibroblasts, […], with measurements taken at 24 hours after chemical dosing in a microplate: 96-well plate.BSK_MyoF_Decorin is an assay component measured in the BSK_MyoF assay. It measures Decorin antibody related to regulation of gene expression using ELISA technology.Data from the assay component BSK_MyoF_Decorin was analyzed at the endpoint, BSK_MyoF_Decorin, in the positive analysis fitting direction relative to DMSO as the negative control and baseline of activity. Using a type of binding reporter, gain or loss-of-signal activity can be used to understand protein changes. To generalize the intended target to other relatable targets, this assay endpoint is annotated to the 'cell adhesion molecules' intended target family, where the subfamily is 'decorin'.
The levels of cell surface (or secreted, indicated by the prefix "s") biomarker endpoints were measured by ELISA. Overt cytotoxicity to cells in confluent adherent cultures (all systems other than the BT system) was assessed by measuring total protein levels using sulforhodamine B (SRB) staining in parallel cultures at the time of biomarker measurements, indicated as SRB endpoints. For proliferation assays for adherent cell types, individual cell types are cultured at sub-confluence and relative cell numbers quantified by SRB staining at time points optimized for each system (48 h: 3C and CASM3C systems; 72 h: BT and HDF3CGF systems; 96 h: SAg system). SRB was performed by staining cells with 0.1% SRB after fixation with 10% TCA and reading wells at 560 nm.Viability and proliferation of PBMC (T cells) was quantified by Alamar Blue reduction for the SAg and BT systems. For PBMC viability (referred to as PBMC Cytotoxicity within the assay endpoint names), cells were plated (75,000/well in a 96-well plate) and then chemical samples added for 1 h before addition of activators, SEB and TSST-1 (20 ng/mL final concentration each). Cells were incubated for 90 h. Then, Alamar Blue (20 uL/well) (Invitrogen, Cat DAL1100) was added for 6 h, and the plates were read with a fluorescence microplate reader at 546/580 nm (excitation/emission). For PBMC proliferation, cells were plated and activated as above but incubated for only 16 h prior to addition of Alamar Blue. Plates were read after 6 h.

| SMILES | outcome | AC50 |
| --- | --- | --- |
| CCOc1nc(F)cc2nc(S(=O)(=O)Nc3c(Cl)cccc3C(=O)OC)nn12 | inactive |  |
| C=CC=CC=CCCCCC | inactive |  |
| c1ccc2c(c1)ccc1cc3c(ccc4ccccc43)cc12 | inactive |  |
| CCCCC(CC)COC(=O)c1ccccc1O (configuration not stated) | inactive |  |
| CC(C)(c1cc(Br)c(OCCO)c(Br)c1)c1cc(Br)c(OCCO)c(Br)c1 |  | 9.76 µM (active) |
| C#CC1(O)CC[C@H]2[C@@H]3CCC4=CCCC[C@@H]4[C@H]3CC[C@@]21C (some centres not stated) |  | 31.4 µM (active) |
| C=CC(=O)OCC(Br)CBr (configuration not stated) | inactive |  |
| c1ccc2c(c1)ccc1ncccc12 | inactive |  |
| CC1OC1C1CCC2(C)OC2C1 (configuration not stated) | inactive |  |
| CC(C)C(=O)C(C)C | inactive |  |
| CCCCC/C=C\C/C=C\CCCCCCCC(=O)OC | inactive |  |
| C=CCOc1c(Br)cc(Br)cc1Br | inactive |  |
| O=c1c2ccccc2oc2ccccc12 | inactive |  |
| CCCCCCCCCCCCCCCC[N+](C)(C)CC |  | 5.5 µM (active) |
| c1ccc(-c2ccccn2)nc1 | inactive |  |
| O=C(Nc1ccccc1SSc1ccccc1NC(=O)c1ccccc1)c1ccccc1 | inactive |  |
| O=Nc1ccc(O)cc1 | inactive |  |
| CCO[Si](CCCN=C=O)(OCC)OCC | inactive |  |
| CCCCCCCCc1ccc(Nc2ccc(CCCCCCCC)cc2)cc1 | inactive |  |
| CCCCNc1ccc(NCCCC)c2c1C(=O)c1ccccc1C2=O | inactive |  |
| COCc1c(C(C)C)nc(C(C)C)c(/C=C/[C@@H](O)C[C@@H](O)CC(=O)O)c1-c1ccc(F)cc1 | inactive |  |
| C=CCOCC(O)CCl (configuration not stated) | inactive |  |
| S=C(NC1CCCCC1)NC1CCCCC1 | inactive |  |
| C/C=C\C/C=C/CCCCCCCCOC(C)=O | inactive |  |
| N#[N+]c1ccc2c(S(=O)(=O)[O-])cccc2c1O | inactive |  |
| COc1ccc2nc(N)sc2c1 | inactive |  |
| O=C(Cl)c1cc(C(=O)Cl)cc(C(=O)Cl)c1 | inactive |  |
